# Assay results taken from PMC4336329 (PLoS ONE, 2015).
# The campaign covered roughly 310,000 compounds. About 14,000 (4.5%) showed an effect of 50% or more. Effects have a minus sign here. What follows is part of a selection rich in strong results, with near analogues and random picks from the rest.
# Target: human ether-à-go-go-related gene (hERG) potassium channel (human, UniProt Q12809)
# Experiment: primary screen, population patch clamp on CHO cells stably expressing hERG; higher = less effect of the substance
# 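Also: peak tail current of the secondary pulse compared with the same well before compound.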
# Sequence of human ether-à-go-go-related gene (hERG) potassium channel (Q12809 whole entry, looked up): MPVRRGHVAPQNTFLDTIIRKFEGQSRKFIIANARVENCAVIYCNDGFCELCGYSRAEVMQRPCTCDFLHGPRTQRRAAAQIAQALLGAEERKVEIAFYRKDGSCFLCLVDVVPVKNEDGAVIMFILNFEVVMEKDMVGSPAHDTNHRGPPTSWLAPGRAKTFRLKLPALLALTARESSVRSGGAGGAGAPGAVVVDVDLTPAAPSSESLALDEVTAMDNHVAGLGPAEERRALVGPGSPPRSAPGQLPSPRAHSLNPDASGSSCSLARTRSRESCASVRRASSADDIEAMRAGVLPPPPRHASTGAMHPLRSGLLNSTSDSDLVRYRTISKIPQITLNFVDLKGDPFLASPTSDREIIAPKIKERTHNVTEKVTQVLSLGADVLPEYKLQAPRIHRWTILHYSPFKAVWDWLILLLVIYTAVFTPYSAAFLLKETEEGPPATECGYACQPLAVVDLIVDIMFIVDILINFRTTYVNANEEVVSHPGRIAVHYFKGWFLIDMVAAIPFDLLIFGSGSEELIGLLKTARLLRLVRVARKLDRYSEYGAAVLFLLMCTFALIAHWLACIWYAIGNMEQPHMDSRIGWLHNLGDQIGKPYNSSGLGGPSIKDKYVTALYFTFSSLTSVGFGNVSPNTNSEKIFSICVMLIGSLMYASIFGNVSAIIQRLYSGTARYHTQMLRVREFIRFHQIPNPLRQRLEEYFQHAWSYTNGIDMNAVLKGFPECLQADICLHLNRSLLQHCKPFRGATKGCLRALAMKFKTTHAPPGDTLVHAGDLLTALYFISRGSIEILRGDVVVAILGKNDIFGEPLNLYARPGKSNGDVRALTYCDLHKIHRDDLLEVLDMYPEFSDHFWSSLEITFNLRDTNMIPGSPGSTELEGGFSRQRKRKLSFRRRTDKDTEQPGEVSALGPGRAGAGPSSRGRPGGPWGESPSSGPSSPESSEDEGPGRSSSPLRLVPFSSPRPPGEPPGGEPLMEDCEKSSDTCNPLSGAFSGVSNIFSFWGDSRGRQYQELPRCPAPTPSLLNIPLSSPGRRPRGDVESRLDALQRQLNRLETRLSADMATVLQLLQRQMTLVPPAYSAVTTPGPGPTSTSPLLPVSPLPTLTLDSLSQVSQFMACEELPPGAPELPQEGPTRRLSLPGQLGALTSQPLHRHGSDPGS
row,Structure (SMILES),"hERG current change (%, negative = inhibition) at 10uM [%]"
1,CC(C)C(=O)Nc1cccc(NC(=O)c2cccc(Br)c2)c1,-52.1
2,CCCN1CCC(=O)N(CCSc2ccc(NC(C)=O)cc2)CC1,6.8
3,CC1=C(C(=O)OCC2CCCO2)C(c2ccccc2)C2=C(CCCC2=O)N1 (centres unmarked),11.2
4,Cc1cc(N/N=C/c2ccccc2)nc(N)n1,-14.5
5,O=[N+]([O-])c1ccc(S(=O)(=O)NCCCc2ccccc2)cc1,-64.6
6,COc1cc(OC)c(C2N(c3ccccn3)C(=O)C3CCCN32)cc1OC (centres unmarked),13.8
7,CCOC(=O)C1=C(c2ccccc2)NC(=S)NC1c1ccc(Cl)cc1 (centres unmarked),0.162
8,CCCC(=O)Nc1cc(-c2nnc(OC)c3ccccc23)ccc1N1CCOCC1,-42.9
9,CN(C)S(=O)(=O)c1ccc(N2CCCC2)c(C(=O)N2CCN(S(=O)(=O)c3cccc(F)c3)CC2)c1,-10.7
10,CCN(CCCNC(=O)C1CCN(S(=O)(=O)c2cccc3nonc23)CC1)Cc1ccccc1,-57.2
11,COc1ccc(N2CCN(c3ccc(C(N)=O)cc3[N+](=O)[O-])CC2)cc1,2.51
12,O=C(CCNC(=O)c1ccc([N+](=O)[O-])cc1)Nc1cccc(S(=O)(=O)N2CCCCCC2)c1,-75.1
13,CSCCC(NC(=O)c1ccc(Cl)cc1Cl)C(=O)NNC(=O)c1csc(N2CCOCC2)n1 (centres unmarked),-56.8
14,COc1cc(/C=C/C(=O)N(Cc2ccccc2)c2ccccn2)cc(OC)c1OC,-23.2
15,Nn1c(N2CCCCC2)nc2ccccc21,6.16
16,CCCc1oc(C(=O)O)cc1CN1CCOCC1.Cl,8.54
17,CCOc1ccc(OCc2ccc(C(=O)N(CC)CC)cc2)cc1,2.22
18,CSCc1ccc(C(=O)NC2CC(C)(C)Cc3c2cnn3-c2ccc(F)cc2)o1 (centres unmarked),-56.5
19,O=c1c2ccccc2[nH]c(=S)n1CCCN1CCOCC1,8.73
20,CCOC(=O)C1(Cc2ccccc2Cl)CCN(C(=O)CCn2ccnc2C)CC1,-52.6
21,CCN(c1ccc(NC(=O)CSCc2c(C)noc2C)cc1)C(C)C,-7.72
22,C[C@H]1CN=C(Nc2ccccc2)N1CCCC1CCCCC1,-62.2

row,Structure (SMILES),"hERG current change (%, negative = inhibition) at 10uM [%]"
1,O=C(c1ccc(NS(=O)(=O)c2cccs2)cc1)N1CCOCC1,14.4
2,CC(C)Oc1cccc(C(=O)C2CCCN(Cc3ccc(Oc4ncccn4)cc3)C2)c1 (centres unmarked),-62.6
3,Cc1ccc(S(=O)(=O)N2CCN(C(=O)CCC(=O)NC3CCCc4ccccc43)CC2)cc1 (centres unmarked),-17.3
4,O=C(CSc1nnc(-c2ccc(Cl)cc2)n1Cc1ccco1)NCc1ccc2c(c1)OCO2,-75.3
5,CN(C)C(=S)Nc1cccc(C(F)(F)F)c1,5.67
6,Cc1ccc(NC(=O)CN2CCC(NC(=O)c3cccc(F)c3)CC2)cc1C,-41.3
7,CCN1CCC(n2nccc2NC(=O)c2ccccc2Cl)CC1,-21
8,CCOC(=O)N1CCN(C(=O)c2ccc(SC)cc2OC)CC1,-2.46
9,COc1cc(OC)c2ccc(=O)oc2c1C(CCN1CCCCC1)c1ccc(N(C)C)cc1 (centres unmarked),-16
10,O=C(c1ccco1)N1CCN(C2CC(=O)N(c3ccc4c(c3)OCO4)C2=O)CC1 (centres unmarked),-16.8
11,CS(=O)(=O)c1ccc(NCC2CCCO2)c([N+](=O)[O-])c1 (centres unmarked),9.48
12,Cc1cccc(N2CCN(C(=O)C3CCCN(S(=O)(=O)c4c(C)noc4C)C3)CC2)c1C (centres unmarked),-22.3
13,O=C(CCC1CCCC1)N[C@@H](Cc1ccc(O)cc1)C(=O)O,28.8
14,Cc1cccc(CN2CCN(CC(=O)NCCCN3CCCC3=O)C2=O)c1,7
15,CN(C)c1cccc(C(=O)OC(C(=O)Nc2ccc(Cl)cc2C(F)(F)F)c2ccccc2)c1 (centres unmarked),-3.78
16,O=C(c1ccc(F)cc1)N1CCN(Cc2ccccc2)CC1,0.241
17,CCc1nc(NCCC(C)C)c(C#N)c2c1CCCC2,23.4
18,O=C(c1cc[n+]([O-])cc1)N1CCCC(N2CCN(c3cccc(C(F)(F)F)c3)CC2)C1 (centres unmarked),-6.27
19,COCCn1c(SCC(=O)N2CCN(c3ccccc3)CC2)nc2c(c1=O)SC(C)C2 (centres unmarked),-58.8
20,CC1CN(S(=O)(=O)c2ccc(F)cc2)CN1C(=O)N1CCOCC1 (centres unmarked),17.6
21,CCc1ccc2[nH]c(=O)c(CN(CCO)C(=O)NCc3ccccc3)cc2c1,3.64
22,S=c1[nH]nc(-c2ccc(Cl)cc2)n1-c1cccnc1,23.5
